# Test results published in ChEMBL document CHEMBL4513216, “Probing the Open Global Health Chemical Diversity Library for Multistage-Active Starting Points for Next-Generation Antimalarials” (ACS Infect Dis, 2020).
# In all, about 69,000 compounds went through this assay and about 8,600 (12%) showed an effect of 50% or more. This is one part of a sample in which strong results are shown more often than they occur.
# Tested on: Plasmodium berghei
# Assay: Screen against P. berghei liver stage (PbLuc), transformed with Luciferase, at 10uM
# Assay type: functional, HepG2
# Settings: tested at 10 uM
row,SMILES,INHIBITION
1,Cc1cc(C)nc(N(C)CCn2ccnc2C)n1,-45.7%
2,CC(C)c1nc2n(n1)CC(Nc1ncnc3c1CCC3)CC2 (stereo unspecified),48%
3,Cc1nc(-c2ccsc2)ccc1C(=O)NC(C)CN1CCOCC1 (stereo unspecified),-4.43%
4,CCN(CC)CCCNCc1cc2cccc(C)c2[nH]c1=O,-36.4%
5,COc1ccc(Cl)cc1CS(=O)(=O)Cc1noc(C)n1,34.7%
6,CCC(c1ccccc1)c1nn2c(CN(CC)CC)nnc2s1 (stereo unspecified),23.1%
7,CNc1cccc(C2CCCN(C(=O)c3cncs3)C2)n1 (stereo unspecified),5.56%
8,CC(C)N(C(=O)CCc1cccc(F)c1)C1CCOCC1,-6.34%
9,COc1ccc(OC)c(C(=O)N2C[C@@H]3CC[C@H]2CN(C)C3)c1,9.56%
10,O=C(c1cc[nH]n1)N1CCCC1c1ccccn1 (stereo unspecified),13.5%
11,CCN(C)C(=O)c1ccc(N2CCC(Oc3cccc(F)c3)CC2)nc1,61%
12,CCC1c2cccn2CCN1C(=O)c1ccno1 (stereo unspecified),-48.4%
13,Cc1cc(C)c(CNC(=O)N(C)Cc2cccc(C#N)c2)c(=O)[nH]1,-3.7%
14,O=C(c1ccc(COc2ccc(Cl)cc2)o1)N1N=CCC1(O)C(F)(F)F (stereo unspecified),89.3%
15,O=C1CN(Cc2cc(O)c3cccc(F)c3n2)CCN1C1CCCC1,37.7%
16,CC(NC(=O)Nc1nccs1)c1cccnc1 (stereo unspecified),54.8%
17,CN(C)CCOCc1nnc2n1CCN(Cc1cccs1)CC2,-35%
18,Cc1nn(C)cc1-c1cc(C(F)(F)F)nc(NC2CCCCC2)n1,58.9%
19,CC(C)CC(=O)N1CCCC1c1ccsc1 (stereo unspecified),-8.66%
20,Cc1nc2n(n1)CC(NCC(=O)Nc1cc(C)on1)CC2 (stereo unspecified),7.08%
21,Cc1ccccc1CNC(=O)Cn1nc(-c2ccc(F)cc2)oc1=O,50.15%
22,COCC(=O)N1C[C@@H](C)[C@](O)(C(C)C)C1,46.4%
23,COc1cc(CNC(=O)c2c(C)noc2C)ccn1,32.15%

row,SMILES,INHIBITION
1,CSCc1noc(CNC(=O)C2CCN(C(C)C)CC2)n1,8.51%
2,OC1(CNCCCN2CCc3ccccc32)CCNC1 (stereo unspecified),30.7%
3,O=C(NCCC(=O)N1CCCc2ccccc21)c1ccc(F)cc1F,11.6%
4,CN(CCOc1ccc(C#N)cc1)CC1CC1,-24.7%
5,O=C(Nc1cccnc1)[C@H]1C[C@H]2CN(C(=O)NC3CCCC3)C[C@@H]1O2,9.67%
6,Cn1cccc1C(=O)N[C@@H]1CN(Cc2ccsc2)[C@@H]2COC[C@@H]21,-37.4%
7,CNc1nc2cn(Cc3ccc(Cl)cc3)c(=O)c-2c[nH]1,-14.7%
8,COc1ccc(NCC2(O)CCNCC2)cc1OC,62.7%
9,O=C([C@H]1C[C@H]2OCC[C@H]2N(C(=O)c2ccccn2)C1)N1CCCCO1,22.2%
10,O=C(NC1CCC(O)CC1)c1ccc2nc(-c3ccccc3)cn2c1 (stereo unspecified),-25.1%
11,CN1CCC(c2cncc(-c3cccc(Cl)c3)n2)CC1,19.6%
12,CC(O)CN1CCC(CN(C)Cc2cccc(C(=O)N(C)C)c2)CC1 (stereo unspecified),21.5%
13,CC(=O)c1ccc(C(=O)N2CCC(c3cc(O)nc(C)n3)CC2)s1,8.24%
14,COC[C@@H]1CCC[C@@]12CN(Cc1ccco1)CCO2,-0.813%
15,COc1ccc(CN2CCOC(CCc3ccnc(N)c3)C2)cc1 (stereo unspecified),87.1%
16,CC(C(=O)NCc1ccc(N2CCCCC2)nc1)S(C)(=O)=O (stereo unspecified),9.54%
17,Cc1noc(C)c1CN1CCN(c2ccnc(-c3ccccc3)n2)CC1,62.5%
18,Cc1ccccc1-c1noc(CNc2ccc(F)cc2OCCO)n1,52.6%
19,CC(C)c1nccc(CN2CCC(c3nc4ccccc4n3C)CC2)n1,52.6%
20,Cc1nn(CCc2nnc(NCC(C)C)s2)c(C)c1Br,7.38%
21,COCCN1CCO[C@@H]2CN(Cc3sccc3C)C[C@@H]2C1,24.6%
22,COc1nc2ccn(CCc3scnc3C)c(=O)c2cc1C#N,45.7%
23,Cn1cc(C(=O)N[C@@H]2CN(Cc3cccs3)[C@@H]3CCCO[C@@H]32)cn1,15.1%

row,SMILES,INHIBITION
1,O=C1CC(c2ccc(C(F)(F)F)cc2)c2snc(C(=O)O)c2N1 (stereo unspecified),42.4%
2,CCc1ncc2c(n1)CN(CC(=O)Nc1cc(C)on1)CC2,-7.31%
3,CCOC(=O)c1cccc(N2CCCC3(CCC(=O)N(C4CC4)C3)C2)n1 (stereo unspecified),28.7%
4,COCCN1CC[C@]2(CN(Cc3ccccn3)C[C@H]2C)C1=O,-2.03%
5,CCc1cnc(CCNC(=O)N2CCCC(c3ncc[nH]3)C2)s1 (stereo unspecified),52.6%
6,O=C(c1cc(F)ccc1Br)N1CCN(C(=O)C2CC2)CC1,12.9%
7,O=C(c1cccnc1SCc1ccccc1)N1CC[C@@H](O)C1,-34%
8,O=C(NS(=O)(=O)Cc1ccon1)c1ccsc1,73.6%
9,O=C(NCC1CCOC1)Nc1ccc(OCC(F)(F)F)nc1 (stereo unspecified),23.2%
10,CN(C)C(=O)CN1CCC2(CCN(Cc3nccs3)CC2)C1=O,-21.3%
11,Cc1nc2cc(O)nn2c(C)c1CCC(=O)N(C)CCC(C)C,-57.5%
12,Cc1nccn1-c1cccc(C2CCCN2)n1 (stereo unspecified),-2.09%
13,COC(=O)c1cccc(C(=O)N2CCCC(n3cncn3)C2)c1 (stereo unspecified),15.5%
14,Cc1nc(CN2CCc3ncnc(C4CCOC4)c3CC2)cs1 (stereo unspecified),-33%
15,CC(C)NC(=O)CC1COC2(CCN(Cc3ccccc3)CC2)C1 (stereo unspecified),21.6%
16,CC(NC(=O)Cn1cccn1)c1ccc2c(c1)OCCO2 (stereo unspecified),41.5%
17,CNC(=O)CS(=O)(=O)C1CCN(S(=O)(=O)c2ccccc2Br)CC1,-26.6%
18,NC(=O)C1CCN(C(=O)CCn2c(C(F)(F)F)cc3cccnc32)CC1,1.5%
19,CS(=O)(=O)N1CC[C@]2(C[C@@H](Oc3ccccn3)CO2)C1,29%
20,CCC(=O)NCC(CC)Oc1cccc(F)c1 (stereo unspecified),23%
21,Cc1ncccc1NC(=O)[C@@H]1CCO[C@@H]2CCN(c3ccccc3)C[C@@H]21,41.4%
22,O=C(NCC1CC1)[C@H]1C[C@H]2CN(S(=O)(=O)Cc3ccccc3)C[C@@H]1O2,43.2%
23,CCN(CC)S(=O)(=O)NCC(O)c1c(Cl)cccc1Cl (stereo unspecified),-20%

row,SMILES,INHIBITION
1,O=C(O)CSc1nnc(-c2cn[nH]c2)n1-c1ccccc1C(F)(F)F,90.8%
2,CCN1C[C@@H]2CN(C(=O)NCc3ccccc3)CCC[C@]2(C(=O)O)C1,31.4%
3,CN(C)CCNC(=O)CCC1CCN(C(=O)c2ccc(O)cn2)CC1,26.8%
4,CC(C)c1nnsc1CNC(=O)C1CCN(C(=O)C2CC2)CC1,14.9%
5,c1ccc(CN2CCOC3(CCCN(c4nccs4)C3)C2)cc1 (stereo unspecified),43.9%
6,Cc1nn(C)c(N(C)C)c1CNCc1cccnc1-n1cncn1,26.1%
7,CNc1ncccc1CN1CCN2CCN(C)CC2C1 (stereo unspecified),53.8%
8,O=C(Nc1cccnc1)[C@H]1CO[C@H]2CCN(c3ncc(F)cn3)C[C@H]2C1,25.4%
9,CC(C)(CCS(C)(=O)=O)CNC(=O)NC1CCCCC1(C)C (stereo unspecified),-11.1%
10,CN(C)c1ccc(NC(=O)NCC2CCOC2)cn1 (stereo unspecified),77.85%
11,O=C(O)c1ccccc1CN1CCC(c2ccnc3ccnn23)CC1,-9.32%
12,CC(=O)NCc1noc2c1CN(Cc1ccsc1)CC2,64.5%
13,CC(C)NC(=O)CCNC(=O)CCc1cc(Br)cs1,-35.3%
14,Fc1cccc(CN2C[C@@H]3CN(Cc4ccccn4)C[C@@H]3C2)c1,18.6%
15,Cc1noc(C)c1CN1CCOC2(CCCN(c3ncccn3)C2)C1 (stereo unspecified),-21.1%
16,CCCn1nccc1NC(=O)CN1CCc2c(nc(C(C)C)n2C)C1,12.7%
17,OCc1cc2ccccc2nc1NCC1CC1,59.1%
18,CC(C)c1nnc(N2C[C@H]3CC[C@@H](C2)N(Cc2ccccc2)C3)s1,87.2%
19,O=C(c1sccc1-n1cnnn1)N1CCCCC1,17.4%
20,c1cnc(CC2CCN(c3cnccn3)CC2)cn1,33.2%
21,CN(C)C(=O)C1OC2(CCN(C(=O)c3ccco3)CC2)c2ccccc21 (stereo unspecified),12.7%
22,CCOCC(=O)N1C[C@@H](O)[C@H](NC(C)=O)C1,4.41%
23,CCOCCNC(=O)C(CCSC)NC(=O)c1ccc2ccccc2n1 (stereo unspecified),60.8%

row,SMILES,INHIBITION
1,O=C1CCC(=O)c2oc3ccc(Br)cc3c2N1,0.207%
2,O=C1N(Cc2cccc(F)c2F)CCCC1(O)CNC1CCCC1 (stereo unspecified),11.5%
3,FC(F)(F)c1nc(NC2CCc3ncnn3C2)c2ccccc2n1 (stereo unspecified),2.25%
4,CCOC(C)c1noc(CN2CCN(Cc3cccnc3)CC2)n1 (stereo unspecified),34.4%
5,CCCc1nnc(N2CC[C@@](O)(C3CCOCC3)[C@H](C)C2)s1,60.3%
6,CN1CCCCc2c1nc1c(c2N)CCCC1,53.3%
7,CCc1nc2n(n1)CC(NCc1nc(-c3ccccn3)no1)CC2 (stereo unspecified),4.45%
8,Cc1ccc(NC2CCN(C(=O)CCc3nccs3)CC2)nn1,-48.4%
9,CC(NCc1ccccc1O)c1ccc(-n2ccnc2)cc1 (stereo unspecified),61.9%
10,CCC[C@H]1CN(C(=O)c2cc(-c3cccs3)n(C)n2)C[C@@H]1N,29.7%
11,CCN(C)C[C@@H]1CN(S(=O)(=O)c2cccc(C#N)c2)C[C@@H]1CO,36.2%
12,Cc1ccc2c(c1)C1(CCNCC1)CC2OCC1CC1 (stereo unspecified),-26.5%
13,Cc1c[nH]nc1C1CCN(c2cnccn2)C1 (stereo unspecified),9.745%
14,CC(C)C(C)N(Cc1ccccn1)Cc1ccco1 (stereo unspecified),16.3%
15,COc1ccc2c(c1)OCC(Cc1cnc(N)c(C)c1)C2 (stereo unspecified),55.9%
16,Cc1cc(F)c2c(c1)CCCN2S(=O)(=O)c1ncn(C)c1Cl,33.7%
17,COc1ccc(CNCc2c(C(C)C)nn(C)c2OC)cn1,27.8%
18,O=C(C1CNCCN1C(=O)CCc1cccnc1)N1CCOCC1 (stereo unspecified),42.1%
19,Cc1ccc(N2CCC3(CC2)COCCN(c2nccs2)C3)nn1,6.72%
